Results: PubChem BioAssay (EPA / NIEHS)
Several values for one entry are separate records, joined by “and”; a condition that tells them apart may be missing. Equal values may be shown once. Results filed as inconclusive are left out. Activity calls are given as the source filed them. How the source made its calls: active means hit-call score of the fitted dose curve at least 0.9, where 1 is the maximum; inconclusive means response in the unintended direction; inactive means score below 0.9.

Experiments:
[1] = TOX21_p53_BLA_p2_viability: Viability Assessment in the Tox21 HCT-116 p53 Agonism Beta-lactamase Assay, Phase 2 (AID 2283591);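 further: compound exposure lasted 16 h at 37 °C; actives lower the ATP signal meaning cytotoxicity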
Summary of the method: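 HCT116 p53-bla cells, 4000/well, dosed after 5 h plating (217-fold dilution of DMSO stocks) and incubated 16 h at 37C. Viability taken as cellular ATP by CellTiter-Glo luminescence after 30 min RT; signal loss marks cytotoxicity.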

[2] = molecular target: Cellular tumor antigen p53 (Homo sapiens) (UniProt P04637); assay: TOX21_p53_BLA_p2_ratio: Tox21 HCT-116 p53 Agonism Beta-lactamase Assay, Ratio, Phase 2 (AID 2283592)
Summary of the method: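 Ratio endpoint: beta-lactamase cleavage of CCF4-AM, blue (460 nm) over green (530 nm). HCT116 reporter line; 16 h treatment, 37C; substrate 2 h RT.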

[3] = TOX21_p53_BLA_p3_viability: Viability Assessment in the Tox21 HCT-116 p53 Agonism Beta-lactamase Assay, Phase 3 (AID 2283593);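 further: cells exposed to compound for 16 h before reading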
Summary of the method: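 HCT116 cells, 4000/well, dosed 5 h after plating by pin transfer (217-fold dilution from DMSO stock) and incubated 16 h at 37C, 5% CO2. Viability read as ATP luminescence with CellTiter-Glo after 30 min at room temperature.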

[4] = molecular target: Cellular tumor antigen p53 (Homo sapiens) (UniProt P04637); assay: TOX21_p53_BLA_p3_ratio: Tox21 HCT-116 p53 Agonism Beta-lactamase Assay, Ratio, Phase 3 (AID 2283596)
Summary of the method: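 Cells were seeded at 4000/well, rested 5 h at 37C, then dosed with DMSO compound solutions (217-fold dilution) for 16 h. CCF4-AM substrate was loaded for 2 h at room temperature, and the 460/530 nm emission ratio was fitted for gain of signal versus DMSO.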

[5] = TOX21_p53_BLA_p4_viability: Viability Assessment in the Tox21 HCT-116 p53 Agonism Beta-lactamase Assay, Phase 4 (AID 2283597);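 further: hits lower the luminescence signal meaning cytotoxicity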
Summary of the method: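 Cytotoxicity was inferred from loss of CellTiter-Glo luminescence. HCT116 cells had been dosed with compounds after 5 h plating, incubated 16 h at 37C and 5% CO2, and exposed to the CCF4-AM substrate for 2 h.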

[6] = molecular target: Cellular tumor antigen p53 (Homo sapiens) (UniProt P04637); assay: TOX21_p53_BLA_p5_ratio: Tox21 HCT-116 p53 Agonism Beta-lactamase Assay, Ratio, Phase 5 (AID 2283599)
Summary of the method: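 HCT-116 p53-bla cells (4000/well) plated 5 h, dosed with compound (217-fold DMSO dilution) for 16 h at 37 C; CCF4-AM substrate 2 h at room temperature. Activity is the 460/530 nm emission ratio (405 nm excitation), fitted in gain-of-signal direction versus DMSO.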

[7] = TOX21_p53_BLA_p5_viability: Viability Assessment in the Tox21 HCT-116 p53 Agonism Beta-lactamase Assay, Phase 5 (AID 2283600)
Summary of the method: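 Luciferase-coupled ATP quantitation of cells treated for 16 h (37C, 5% CO2) with test chemicals delivered in DMSO via a 217-fold dilution; 4000 cells/well; reagent incubated 30 min at room temperature before luminescence reading.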

[8] = molecular target: Cellular tumor antigen p53 (Homo sapiens) (UniProt P04637); assay: TOX21_p53_BLA_p4_ratio: Tox21 HCT-116 p53 Agonism Beta-lactamase Assay, Ratio, Phase 4 (AID 2283601)
Summary of the method: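 HCT-116 p53 beta-lactamase reporter cells (4000/well) preincubated 5 h, then compound (217-fold dilution of DMSO stock) for 16 h at 37C. CCF4-AM substrate added 2 h at room temperature; 460/530 nm emission ratio fitted upward versus DMSO.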

[9] = molecular target: Thyroid hormone receptor alpha (Rattus norvegicus) + Thyroid hormone receptor beta (Rattus norvegicus) (UniProt P18113+P63059); assay: TOX21_TR_LUC_GH3_Antagonist_Followup: Tox21 GH3 Thyroid Hormone Receptor Antagonism Luciferase Follow-Up Assay (AID 2283942)
Summary of the method: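 Luminescence read-out (ONE-Glo, 30 min at room temperature) in GH3 reporter cells challenged with 1.0 nM T3 final. Compounds ran at 92 uM to 5nM over 15 concentrations for 24 h; DMSO served as negative control and baseline.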

THRA (gene 7067) = THRA (gene 7067) (UniProt P10827); assay: TOX21_TRA_COA_Antagonist_Followup_ratio: Tox21 Thyroid Hormone Receptor alpha Antagonism through Coactivator Recruitment Follow-Up Assay, Ratio (AID 2283953)
Summary of the method: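 GST-TRα LBD 2.5 nM, BSA 0.10%, + cpd; then FITC-SRC-2 peptide 200 nM + Tb-anti-GST Ab 2 nM. TR-FRET ratio 520/495 nm. Norm: DMSO = 0%, T3 = 100%.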

THRB (gene 7068) [10] = molecular target: THRB (gene 7068) (UniProt P10828); assay: TOX21_TRB_BLA_Antagonist_Followup_ratio: Tox21 Thyroid Hormone Receptor beta Antagonism Beta-lactamase (BLA) Follow-Up Assay, Ratio (AID 2283958)
Summary of the method: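 Cells were plated and allowed to attach for 5 h, then dosed with compounds in DMSO at 11 concentrations for 18 h at 37C. Beta-lactamase reporter activity was measured via CCF4-AM FRET as the 460:530 nm ratio.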

[11] = TOX21_TRB_BLA_Antagonist_Followup_viability: Viability Assessment in the Tox21 Thyroid Hormone Receptor beta Antagonism Beta-lactamase (BLA) Follow-Up Assay (AID 2283961)
Summary of the method: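 HEK293T cells stably expressing GAL4-DBD/human TRβ-LBD with UAS-bla reporter, 3,000 cells/well in phenol red-free DMEM, 2% charcoal-stripped FBS. Compounds at 11 concentrations in triplicate, 18 h at 37C/5% CO2; viability by CellTiter-Glo luminescence after 30 min at room temperature.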

THRB (gene 7068) [12] = molecular target: THRB (gene 7068) (UniProt P10828); assay: TOX21_TRB_COA_Antagonist_Followup_ratio: Tox21 Thyroid Hormone Receptor beta Antagonism through Coactivator Recruitment Follow-Up Assay, Ratio (AID 2283967)
Summary of the method: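 GST-TRb LBD 5.0 nM + 0.10% BSA, compound added; fluorescein-SRC-2 peptide 200 nM, Tb-anti-GST Ab 2 nM. TR-FRET, ex 340 / em 520:495 ratio. Norm: DMSO 0%, T3 100%.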

[13] = TOX21_TR_RXR_BLA_Antagonist_Followup_viability: Viability Assessment in the Tox21 Thyroid Hormone Receptor beta Retinoid X Receptor alpha (RXRa) Antagonism Beta-lactamase (BLA) Follow-Up Assay (AID 2283979)
Summary of the method: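 RXRa-bla HEK293T cells (2,500/well, phenol red-free DMEM, 2% charcoal-stripped FBS) were attached 5 h, then exposed to compounds at 11 concentrations in triplicate for 16 h at 37C. Viability measured by CellTiter-Glo ATP luminescence, bidirectional fitting versus DMSO.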

[14] = molecular target: Retinoic acid receptor RXR-alpha (Homo sapiens) (UniProt P19793); assay: TOX21_TR_RXR_BLA_Antagonist_Followup_ratio: Tox21 Thyroid Hormone Receptor beta Retinoid X Receptor alpha (RXRa) Antagonism Beta-lactamase (BLA) Follow-Up Assay, Ratio (AID 2283972)
Summary of the method: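 RXRa-UAS-bla HEK293T cells in phenol red-free DMEM with 2% charcoal-stripped FBS; compounds at 11 concentrations in triplicate, 16 h at 37C. LiveBLAzer FRET-B/CCF4-AM substrate 2 h at room temperature; read as 460:530 nm ratio versus DMSO.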

Measured: AC50

Retinoic acid receptor RXR-alpha (Homo sapiens), sequence (P19793 whole entry, looked up): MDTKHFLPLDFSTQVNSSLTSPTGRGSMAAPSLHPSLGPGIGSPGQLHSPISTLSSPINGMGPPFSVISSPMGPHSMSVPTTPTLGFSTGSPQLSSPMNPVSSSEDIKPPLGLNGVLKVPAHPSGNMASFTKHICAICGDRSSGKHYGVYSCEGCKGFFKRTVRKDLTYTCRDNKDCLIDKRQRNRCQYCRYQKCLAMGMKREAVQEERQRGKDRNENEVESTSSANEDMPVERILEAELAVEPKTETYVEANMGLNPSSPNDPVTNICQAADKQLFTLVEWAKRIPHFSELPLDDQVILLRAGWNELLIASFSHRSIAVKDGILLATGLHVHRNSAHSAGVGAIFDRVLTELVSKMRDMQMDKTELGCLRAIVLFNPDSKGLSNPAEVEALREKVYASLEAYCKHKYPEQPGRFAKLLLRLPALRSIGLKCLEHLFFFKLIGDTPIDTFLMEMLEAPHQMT
Cellular tumor antigen p53 (Homo sapiens), sequence (P04637 whole entry, looked up): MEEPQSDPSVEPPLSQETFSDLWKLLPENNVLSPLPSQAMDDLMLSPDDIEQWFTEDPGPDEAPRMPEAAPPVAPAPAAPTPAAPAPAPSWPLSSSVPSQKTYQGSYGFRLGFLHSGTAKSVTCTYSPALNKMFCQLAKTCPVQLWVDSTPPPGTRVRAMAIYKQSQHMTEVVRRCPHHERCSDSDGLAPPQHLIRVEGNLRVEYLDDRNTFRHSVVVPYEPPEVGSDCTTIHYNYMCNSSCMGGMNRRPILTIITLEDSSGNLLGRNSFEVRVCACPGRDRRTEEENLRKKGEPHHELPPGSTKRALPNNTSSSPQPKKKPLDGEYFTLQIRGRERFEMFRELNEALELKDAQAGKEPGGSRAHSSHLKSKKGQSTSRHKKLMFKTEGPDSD
THRA (gene 7067), sequence (P10827 whole entry, looked up, the tested form may be a part): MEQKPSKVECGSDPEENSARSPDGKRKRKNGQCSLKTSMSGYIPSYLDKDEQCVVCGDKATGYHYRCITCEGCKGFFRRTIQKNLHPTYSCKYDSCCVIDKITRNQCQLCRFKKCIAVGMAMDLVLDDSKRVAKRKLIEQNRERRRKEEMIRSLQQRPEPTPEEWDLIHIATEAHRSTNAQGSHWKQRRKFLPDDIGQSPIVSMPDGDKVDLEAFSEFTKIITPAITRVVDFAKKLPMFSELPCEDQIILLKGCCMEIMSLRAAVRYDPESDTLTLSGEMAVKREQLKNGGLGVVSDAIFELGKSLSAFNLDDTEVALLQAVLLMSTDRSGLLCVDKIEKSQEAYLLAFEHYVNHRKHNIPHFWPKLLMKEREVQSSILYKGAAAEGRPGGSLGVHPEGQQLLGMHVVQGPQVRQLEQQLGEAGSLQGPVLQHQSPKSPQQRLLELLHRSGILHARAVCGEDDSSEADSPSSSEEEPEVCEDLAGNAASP
THRB (gene 7068), sequence (P10828 whole entry, looked up, the tested form may be a part): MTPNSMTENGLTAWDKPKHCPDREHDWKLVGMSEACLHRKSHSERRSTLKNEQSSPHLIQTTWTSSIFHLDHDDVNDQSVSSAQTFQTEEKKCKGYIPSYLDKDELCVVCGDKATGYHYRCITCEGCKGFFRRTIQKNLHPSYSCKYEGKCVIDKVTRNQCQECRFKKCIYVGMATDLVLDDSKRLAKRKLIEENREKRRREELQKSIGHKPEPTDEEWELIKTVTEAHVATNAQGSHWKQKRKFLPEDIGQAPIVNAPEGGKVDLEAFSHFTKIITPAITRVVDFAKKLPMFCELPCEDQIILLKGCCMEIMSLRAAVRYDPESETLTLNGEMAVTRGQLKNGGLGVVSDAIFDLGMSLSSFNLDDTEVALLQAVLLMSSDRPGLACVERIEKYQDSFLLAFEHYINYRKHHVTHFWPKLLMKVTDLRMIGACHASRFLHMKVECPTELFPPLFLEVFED

CCCCCOc1ccc(C2SC(=O)NC2=O)cc1OCC (stereo unspecified)
active: THRB (gene 7068) [10] 1.76 µM | THRB (gene 7068) [12] 10.8 µM
not listed: [14]
inactive: all other assays above

CC(=O)NCCCS(=O)(=O)O
inactive: [1] | [2] | [3] | [4] | [5] | [6] | [7] | [8]

COC(=O)Nc1nc2ccc(Sc3ccccc3)cc2[nH]1
active: [2] 99.9 nM and 139 nM | [4] 163 nM and 98.8 nM | [6] 161 nM and 97.3 nM | [8] 122 nM and 96.1 nM | THRB (gene 7068) [10] 0.868 µM
not listed: [9]
inactive: all other assays above

CO[C@H]1C[C@@H]2CC[C@@H](C)[C@@](O)(O2)C(=O)C(=O)N2CCCC[C@H]2C(=O)O[C@H]([C@H](C)C[C@@H]2CC[C@@H](OCCO)[C@H](OC)C2)CC(=O)[C@H](C)/C=C(\C)[C@@H](O)[C@@H](OC)C(=O)[C@H](C)C[C@H](C)\C=C/C=C/C=C/1C
inactive: THRA (gene 7067) | THRB (gene 7068) [10] | [11] | THRB (gene 7068) [12] | [13]
active: [1] 19.2 µM | [2] 17.9 µM | [3] 27.4 µM | [4] 40.2 µM | [5] 21.9 µM | [6] 21.9 µM | [7] 20.6 µM | [8] 23 µM | [9] 0.00976 µM

COc1ccc(Cl)cc1C(=O)NCCc1ccc(S(=O)(=O)NC(=O)NC2CCCCC2)cc1
inactive: [1] | [2] | [3] | [4] | [5] | [6] | [7] | [8]

NNc1nncc2ccccc12
inactive: [1] | [2] | [3] | [4] | [5] | [6] | [7] | [8]

CC1(COc2ccc(CC3SC(=O)NC3=O)cc2)CCCCC1 (stereo unspecified)
active: [1] 28.8 µM | [2] 36.7 µM | [3] 35.1 µM | [4] 27.1 µM | [5] 18.6 µM | [6] 27.6 µM | [8] 34.7 µM

CN(C)CCOC(=O)COc1ccc(Cl)cc1
inactive: [1] | [2] | [3] | [4] | [5] | [6] | [7]

CC1(C)[C@@H](O[C@H]2O[C@H](C(=O)O)[C@@H](O)[C@H](O)[C@H]2O[C@@H]2O[C@H](C(=O)O)[C@@H](O)[C@H](O)[C@H]2O)CC[C@]2(C)[C@H]3C(=O)C=C4[C@@H]5C[C@@](C)(C(=O)O)CC[C@]5(C)CC[C@@]4(C)[C@]3(C)CC[C@@H]12
inactive: [1] | [2] | [3] | [4] | [5] | [6] | [7] | [8]

CCOC(=O)n1ccn(C)c1=S
inactive: [1] | [2] | [3] | [4] | [5] | [6] | [7] | [8]

Clc1cccc(Cl)c1NC1=NCCN1
inactive: [1] | [2] | [3] | [4] | [5] | [6] | [7] | [8]

O=C(O)CN(CCN(CC(=O)O)CC(=O)O)CC(=O)O
inactive: [1] | [2] | [3] | [4] | [5] | [6] | [7] | [8]

O=C1C(=O)c2ncccc2-c2cccnc21
active: [2] 1.01 µM | [4] 1.08 µM | [5] 5.12 µM | [6] 0.599 µM | [8] 0.96 µM | [11] 5.41 µM
inactive: all other assays above

Cc1cc(C)c(N)c(Cl)c1
inactive: [1] | [2] | [3] | [4] | [5] | [6] | [8]

CCc1cc(Cl)c(OC)c(C(=O)NC[C@@H]2CCCN2CC)c1O
not listed: [9] | THRA (gene 7067)
inactive: all other assays above

Cc1nc2sccn2c(=O)c1CCN1CCC(=C(c2ccc(F)cc2)c2ccc(F)cc2)CC1
active: [1] 37.8 µM | [2] 36.5 µM | [3] 8.52 µM | [5] 23 µM
inactive: [4] | [6] | [7] | [8]

Cc1c(O)cccc1C(=O)N[C@@H](CSc1ccccc1)[C@H](O)CN1C[C@H]2CCCC[C@H]2C[C@H]1C(=O)NC(C)(C)C
active: [1] 36.3 µM and 18.7 µM | [2] 44.9 µM and 20.2 µM | [3] 21.6 µM and 21.1 µM | [4] 43.8 µM and 38.2 µM | [5] 27.9 µM | [6] 66.8 µM and 35.3 µM | [7] 33.1 µM and 19.5 µM | [8] 46.8 µM and 23.1 µM

C1=CCC(c2ccccc2)CC1 (stereo unspecified)
inactive: [1] | [2] | [3] | [4] | [5] | [6] | [7] | [8]

O=c1[nH]c(=O)n([C@H]2C[C@H](O)[C@@H](CO)O2)cc1F
active: [3] 0.6 µM | [4] 1.45 µM | [5] 1.53 µM | [6] 1.8 µM | [7] 0.595 µM | [8] 6.7 µM
inactive: all other assays above
